# In PubChem BioAssay (EPA / NIEHS):
# Active and inactive are the calls of the source. How the source made its calls: active means hit-call score of the fitted dose curve at least 0.9, where 1 is the maximum; inactive means score below 0.9.
# Experiment: CCTE_Padilla_ZF_Score.General: CCTE's 144 Hour Post-fertilization zebrafish Assay Score for General Malformation, Padilla Lab (AID 2284411)
# Method: CCTE_Padilla_ZF_Phenotype_Score is a whole embryo, multiplexed assay using zebrafish ova exposed for 144 hours post fertilization on a 96-well plate.CCTE_Padilla_ZF_Score.General is one of one assay component(s) measured or calculated from the CCTE_Padilla_ZF_Phenotype_Score assay. It is designed to make measurements of zebrafish development as detected with brightfield microscopy of developing zebrafish embryos.Data from the assay component CCTE_Padilla_ZF_Score.General was analyzed into 1 assay endpoints. This assay endpoint, CCTE_Padilla_ZF_Score.General, was analyzed in the positive analysis fitting direction relative to DMSO as the negative control and baseline of activity. Using a type of viability reporter, gain-of-signal activity can be used to understand changes in developmentals as they relate to the whole embryo. To generalize the intended target to other relatable targets, this assay endpoint is annotated to the zebrafish development intended target family, where the subfamily is embryonic morphogenesis.
# Zebrafish husbandry: Wild type adult zebrafish (Danio rerio; undefined outbred stock obtained from Aquatic Research Organisms, Hampton, NH, 03842) were housed in an AAALAC-approved animal facility at 28C with a 14:10 h light: dark cycle (lights on at 08:30 h). Adult fish (2-3 females per male; density = 15-20 adults per tank) were kept in one of several 9-liter (L) flow-through colony tanks (Aquaneering Inc., San Diego, CA). All adults in a colony tank were placed in a 2 L (static) breeding tank (Aquatic Habitats, Apopka, FL) one hour prior to light onset. Typically, adults from two to three colony tanks were mated on the same day. Two hours after light onset the adults were returned to the colony tank. All embryos were gathered from each breeder tank, pooled, and placed in a 28C water bath for 2 h, followed by two washes with 0.06% bleach (v/v) in 10% Hanks' Balanced Salt Solution (13.7 mM NaCl 0.54 mM KCl, 25 uM Na2HPO4, 130 uM CaCl2 100 um MgSO4 and 420 um NaHCO3,), hereafter referred to as Hanks' solution, for 5 min in order to remove any residual bacteria or fungi. Immediately following washing, the embryos were examined, and healthy embryos were separated from dead or unfertilized eggs and moved into fresh Hanks'. Chemical exposures: Zebrafish embryos were exposed in 96-well plates. Between 6- and 8-hours post fertilization (hpf), healthy embryos (with chorions) were transferred, one embryo per well, into 96 well (0.5 mL) microtiter plates (Cell Culture-Treated, Flat-Bottom Microplate 96 well [Corning Costar, Kennebunk, ME; Cat 09-761-145]) filled with 200 uL of Hanks' solution. A random number generator was used to assign the order in which the rows of embryos were plated in 96 well plates each week. After plating, the embryos were dosed with 0.8 uL of the chemical dosing solution then immediately sealed with AlumaSeal II (Excel Scientific Inc, Victorville, CA) to prevent volatilization of the chemicals, and then placed in a leakproof secondary container. These containers were placed in an incubator maintained on a 14:10 h light: dark cycle at 26C for rearing. On 5 dpf, live larvae were gently moved out of the plate with test chemicals and into a new 96 well mesh plate (Millipore Corp., Bedford, MA) with just the Hanks' solution. Once within the mesh well plate, the animals were rinsed with 400 uL of fresh Hanks' three times, and then the plates were covered with a non-adhesive material (Microseal A, BioRad, Hercules, CA), plate lid added, and then plate sides wrapped in Parafilm (PM992, Bermis Company, Neenah, WI), and returned to the incubator. […]
SMILES,outcome,AC50
O=C(O)C=C(C(F)(F)F)C(F)(F)F,inactive,–
FC(F)(F)C(F)(F)C(F)(F)C(F)(F)C(F)(F)C(F)(F)C(F)(F)C(F)(F)F,inactive,–
FC(F)(F)C(F)(F)C(F)(F)C(F)(F)C(F)(F)CCI,–,54.7 µM (active)
CCCCCCCCCCCCCCCC[N+](C)(C)Cc1ccccc1,inactive,–
O=C(O)C(F)(F)C(F)(F)C(F)F,inactive,–
C=C(C)C(=O)OCC(F)(F)C(F)(F)C(F)(F)F,inactive,–
O=C(O)C(F)(F)C(F)(F)C(F)(F)F,inactive,–
O=C(O)C(F)(F)C(F)(F)C(F)(F)C(F)(F)C(F)(F)C(F)(F)C(F)(F)C(F)(F)C(F)(F)C(F)(F)C(F)(F)C(F)(F)F,inactive,–
OCCCC(F)(F)C(F)(F)C(F)(F)F,inactive,–
C=CC(F)(F)C(F)(F)C(F)(F)C(F)(F)C(F)(F)C(F)(F)C(F)(F)C(F)(F)F,inactive,–
FC(F)(F)C(F)(F)C(F)(F)C(F)(F)C(F)(F)C(F)(F)C(F)(F)I,–,11.8 µM (active)
Nc1ccc([N+](=O)[O-])cc1O,inactive,–
FC(F)(F)C(F)(F)C(F)(F)C(F)(F)C(F)(F)C(F)(F)C(F)(F)Br,inactive,–
FC(F)(Br)C(F)(F)C(F)(F)C(F)(F)C(F)(F)C(F)(F)Br,inactive,–
CCCCCCS,inactive,–
O=C(O)C(F)(F)C(F)(F)C(F)(F)C(F)(F)C(F)(F)C(F)(F)C(F)(F)C(F)(F)C(F)(F)C(F)F,–,15.8 µM (active)
Cc1ccc(S(=O)(=O)OCC(F)(F)C(F)(F)C(F)(F)C(F)(F)C(F)(F)C(F)F)cc1,–,8.85 µM (active)
CCO[Si](CCC(F)(F)C(F)(F)C(F)(F)C(F)(F)C(F)(F)C(F)(F)F)(OCC)OCC,inactive,–
CCCCNc1ccccc1,inactive,–
FC(F)(F)C(F)(F)C(F)(F)C(F)(F)C(F)(F)C(F)(F)CC1CO1 (stereo not given),inactive,–

SMILES,outcome,AC50
C=C(C)C(=O)OCC(F)(F)C(F)(F)C(F)(F)C(F)(F)C(F)(F)C(F)(F)C(F)(F)F,inactive,–
O=C(O)C(F)(OC(F)(F)C(F)(OC(F)(F)C(F)(OC(F)(F)C(F)(F)C(F)(F)F)C(F)(F)F)C(F)(F)F)C(F)(F)F (stereo not given),inactive,–
FC(F)(F)C(F)(F)CNCC(F)(F)C(F)(F)F,inactive,–
OCC(F)(F)C(F)(F)C(F)(F)C(F)F,inactive,–
O=C(O)C(F)(F)C(F)(F)C(F)(F)C(F)(F)C(F)(F)C(F)(F)C(F)(F)C(F)(F)C(F)(F)C(F)(F)C(F)(F)C(F)(F)C(F)(F)F,inactive,–
O=S(=O)(OCC(F)F)C(F)(F)F,inactive,–
O=C(O)C(F)(OC(F)(F)C(F)(OC(F)(F)C(F)(F)C(F)(F)F)C(F)(F)F)C(F)(F)F (stereo not given),inactive,–
OCC(F)(F)C(F)(F)C(F)(F)C(F)(F)C(F)(F)C(F)(F)F,inactive,–
FC(F)(I)C(F)(F)C(F)(F)C(F)(F)I,–,24.3 µM (active)
FC(F)(F)C(F)(F)C(F)(F)C(F)(F)C(F)(F)C(F)(F)C(F)(F)C(F)(F)CCS,inactive,–
OCC(F)(F)C(F)(F)C(F)(F)C(F)(F)C(F)(F)C(F)F,inactive,–
FC(F)(F)C(F)(F)C(F)(F)N(C(F)(F)C(F)(F)C(F)(F)F)C(F)(F)C(F)(F)C(F)(F)F,inactive,–
O=C(CC(=O)C(F)(F)C(F)(F)F)C(F)(F)F,inactive,–
O=C(O)C(F)(F)C(F)(F)C(F)(F)C(F)(F)C(F)(F)C(F)(F)C(F)(F)C(F)(F)Cl,–,16.7 µM (active)
OCC(F)(F)C(F)(F)C(F)(F)F,inactive,–
CCCCCCC(C)OC(=O)CCCCC(=O)OC(C)CCCCCC (stereo not given),inactive,–
O=S(=O)(O)C(F)(F)C(F)(F)C(F)(F)C(F)(F)C(F)(F)C(F)(F)C(F)(F)F,–,16.6 µM (active)
FC(F)(F)C(F)(F)C(F)(F)CI,inactive,–
FC(F)(F)C(F)(F)C(F)(F)C(F)(F)CCI,inactive,–
O=C(Cl)C(F)(F)C(F)(F)C(F)(F)C(F)(F)C(F)(F)C(F)(F)C(F)(F)C(F)(F)F,–,11.4 µM (active)
